Data: PMC7862700, “An all-to-all approach to the identification of sequence-specific readers for epigenetic DNA modifications on cytosine”

Tests used:
Assay in all cases: DAPPL (digital affinity profiling via proximity ligation, sequencing); 10 mM Tris-HCl pH 7.5, 50 mM NaCl, 1 mM DTT, 4% glycerol, room temperature, 30 min; GST-TFs on glutathione beads, 16-mer random dsDNA library, 0.1% formaldehyde crosslink after washing; high values mean tight binding
FEV = target: T1, FEV (Homo sapiens, UniProt Q99581 1-238); details: protein: recombinant; tags: N-terminal GST; dsDNA, one strand shown
T1 sequence: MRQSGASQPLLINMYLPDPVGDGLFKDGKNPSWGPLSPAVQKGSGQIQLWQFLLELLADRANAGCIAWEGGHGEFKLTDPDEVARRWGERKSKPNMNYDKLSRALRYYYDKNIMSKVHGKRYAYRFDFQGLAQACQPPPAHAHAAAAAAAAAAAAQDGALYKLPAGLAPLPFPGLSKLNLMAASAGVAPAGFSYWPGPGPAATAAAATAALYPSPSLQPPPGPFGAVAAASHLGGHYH
Method in brief: (§1)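 Sequencing on an Illumina NextSeq500 followed washing, crosslinking with 0.1% formaldehyde, proximity ligation (BsaI/T4 ligase, 1 h, 37 °C) and PCR amplification of pools that had been incubated for 30 min at room temperature with 200 nmole of a random double-stranded 16-mer DNA library in Tris/NaCl/DTT/glycerol buffer. Each pool held DNA-barcoded human transcription factors, expressed in yeast as GST fusions and captured on glutathione beads, plus a tag-only sample. Binding signal is a hexamer's read frequency for a factor divided by its frequency in the tag-only sample.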

ETV5 = ETV5 (Homo sapiens, UniProt P41161 1-510); details: protein: recombinant; tags: N-terminal GST; dsDNA, one strand shown
Method in brief: as §1

HSF1 = HSF1 (Homo sapiens, UniProt Q00613 1-529); details: protein: recombinant; tags: N-terminal GST; chain copies: 3; dsDNA, one strand shown
Method in brief: as §1

SPIC = target: T2, SPIC (Homo sapiens, UniProt Q8N5J4 1-248); details: protein: recombinant; tags: N-terminal GST; dsDNA, one strand shown
T2 sequence: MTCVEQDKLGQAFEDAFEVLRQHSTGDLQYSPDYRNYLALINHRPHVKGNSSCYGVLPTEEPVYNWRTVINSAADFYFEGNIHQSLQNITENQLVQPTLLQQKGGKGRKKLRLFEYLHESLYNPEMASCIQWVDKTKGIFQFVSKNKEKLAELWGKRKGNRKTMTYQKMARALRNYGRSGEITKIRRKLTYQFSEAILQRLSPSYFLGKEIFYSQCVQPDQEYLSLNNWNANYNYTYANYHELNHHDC
Method in brief: as §1

ELF4 = ELF4 (Homo sapiens, UniProt Q99607 1-663); details: protein: recombinant; tags: N-terminal GST; dsDNA, one strand shown
Method in brief: as §1

ELK4 = target: T3, ELK4 (Homo sapiens, UniProt P28324-2 1-405); details: protein: recombinant; tags: N-terminal GST; dsDNA, one strand shown
T3 sequence: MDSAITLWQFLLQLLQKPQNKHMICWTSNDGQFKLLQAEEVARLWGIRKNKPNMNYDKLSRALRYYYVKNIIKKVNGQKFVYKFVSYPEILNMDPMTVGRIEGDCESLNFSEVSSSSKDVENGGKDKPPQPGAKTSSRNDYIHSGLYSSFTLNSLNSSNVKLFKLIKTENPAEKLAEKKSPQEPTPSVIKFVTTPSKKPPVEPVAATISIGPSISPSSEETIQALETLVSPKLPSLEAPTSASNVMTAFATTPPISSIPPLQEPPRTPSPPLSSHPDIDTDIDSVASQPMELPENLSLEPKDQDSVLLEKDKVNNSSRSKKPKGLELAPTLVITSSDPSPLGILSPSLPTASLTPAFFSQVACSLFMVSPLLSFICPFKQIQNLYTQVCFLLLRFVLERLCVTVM
Method in brief: as §1

ETV2 = target: T4, ETV2 (Homo sapiens, UniProt O00321 1-342); details: protein: recombinant; tags: N-terminal GST; dsDNA, one strand shown
T4 sequence: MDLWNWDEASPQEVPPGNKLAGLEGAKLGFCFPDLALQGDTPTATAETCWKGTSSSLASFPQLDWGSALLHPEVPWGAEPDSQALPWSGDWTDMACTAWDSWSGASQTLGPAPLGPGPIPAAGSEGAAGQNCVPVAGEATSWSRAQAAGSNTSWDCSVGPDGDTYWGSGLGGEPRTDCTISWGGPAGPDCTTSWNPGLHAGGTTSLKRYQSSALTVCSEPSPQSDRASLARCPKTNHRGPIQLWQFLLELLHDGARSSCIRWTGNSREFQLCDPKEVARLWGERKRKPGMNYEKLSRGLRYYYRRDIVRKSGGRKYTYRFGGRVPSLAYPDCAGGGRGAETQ
Method in brief: as §1

ELF3 = target: T5, ELF3 (Homo sapiens, UniProt P78545 1-371); details: protein: recombinant; tags: N-terminal GST; dsDNA, one strand shown
T5 sequence: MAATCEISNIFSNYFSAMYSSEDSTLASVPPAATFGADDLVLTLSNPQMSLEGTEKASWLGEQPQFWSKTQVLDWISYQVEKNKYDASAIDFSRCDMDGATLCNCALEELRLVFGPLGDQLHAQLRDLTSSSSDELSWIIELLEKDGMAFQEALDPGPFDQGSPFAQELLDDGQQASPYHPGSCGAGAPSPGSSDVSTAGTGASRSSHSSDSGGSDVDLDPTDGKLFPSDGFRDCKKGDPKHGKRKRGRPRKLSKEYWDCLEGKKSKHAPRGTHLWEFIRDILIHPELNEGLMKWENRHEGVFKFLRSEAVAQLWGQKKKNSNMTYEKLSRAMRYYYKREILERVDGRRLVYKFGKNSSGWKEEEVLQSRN
Method in brief: as §1

CRX = CRX (Homo sapiens, UniProt O43186 1-299); details: protein: recombinant; tags: N-terminal GST; dsDNA, one strand shown
Method in brief: as §1

ETV1 = ETV1 (Homo sapiens, UniProt P50549 1-477); details: protein: recombinant; tags: N-terminal GST; dsDNA, one strand shown
Method in brief: as §1

Sequence of HSF1 (Q00613 whole entry): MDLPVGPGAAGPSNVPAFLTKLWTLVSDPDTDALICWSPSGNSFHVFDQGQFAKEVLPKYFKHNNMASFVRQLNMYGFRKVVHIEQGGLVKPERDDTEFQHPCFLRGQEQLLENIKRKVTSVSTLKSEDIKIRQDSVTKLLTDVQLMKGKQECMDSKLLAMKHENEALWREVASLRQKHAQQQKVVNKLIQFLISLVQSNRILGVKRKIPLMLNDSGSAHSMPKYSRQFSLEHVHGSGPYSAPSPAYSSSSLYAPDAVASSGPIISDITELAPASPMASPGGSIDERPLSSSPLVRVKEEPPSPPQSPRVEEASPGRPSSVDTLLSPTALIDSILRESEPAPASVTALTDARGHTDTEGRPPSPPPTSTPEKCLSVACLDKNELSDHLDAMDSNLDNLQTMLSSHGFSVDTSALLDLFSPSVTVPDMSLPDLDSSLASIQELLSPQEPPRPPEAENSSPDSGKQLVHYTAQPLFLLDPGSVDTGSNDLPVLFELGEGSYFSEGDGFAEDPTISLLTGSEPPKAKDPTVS
Sequence of CRX (O43186 whole entry): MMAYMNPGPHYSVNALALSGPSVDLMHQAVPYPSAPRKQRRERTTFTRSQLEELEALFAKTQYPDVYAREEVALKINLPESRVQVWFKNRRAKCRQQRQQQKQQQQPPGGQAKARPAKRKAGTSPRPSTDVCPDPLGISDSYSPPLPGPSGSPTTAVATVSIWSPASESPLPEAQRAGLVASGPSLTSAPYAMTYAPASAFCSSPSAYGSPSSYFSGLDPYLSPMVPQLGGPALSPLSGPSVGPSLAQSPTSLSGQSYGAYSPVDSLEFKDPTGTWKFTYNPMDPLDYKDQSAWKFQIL
Sequence of ETV5 (P41161 whole entry): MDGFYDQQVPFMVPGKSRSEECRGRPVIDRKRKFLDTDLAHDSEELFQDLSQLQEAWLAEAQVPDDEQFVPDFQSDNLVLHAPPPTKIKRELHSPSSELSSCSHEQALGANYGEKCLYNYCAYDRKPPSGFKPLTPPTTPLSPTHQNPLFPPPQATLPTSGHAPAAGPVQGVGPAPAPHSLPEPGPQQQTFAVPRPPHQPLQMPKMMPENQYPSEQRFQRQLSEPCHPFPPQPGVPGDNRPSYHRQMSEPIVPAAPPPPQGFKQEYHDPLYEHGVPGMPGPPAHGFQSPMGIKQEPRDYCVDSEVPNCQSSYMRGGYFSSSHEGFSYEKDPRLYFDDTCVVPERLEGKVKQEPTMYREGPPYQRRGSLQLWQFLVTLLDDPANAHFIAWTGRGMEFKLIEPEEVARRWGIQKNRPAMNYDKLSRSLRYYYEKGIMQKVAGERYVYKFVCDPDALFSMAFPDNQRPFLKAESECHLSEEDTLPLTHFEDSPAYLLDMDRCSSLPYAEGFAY
Sequence of ETV1 (P50549 whole entry): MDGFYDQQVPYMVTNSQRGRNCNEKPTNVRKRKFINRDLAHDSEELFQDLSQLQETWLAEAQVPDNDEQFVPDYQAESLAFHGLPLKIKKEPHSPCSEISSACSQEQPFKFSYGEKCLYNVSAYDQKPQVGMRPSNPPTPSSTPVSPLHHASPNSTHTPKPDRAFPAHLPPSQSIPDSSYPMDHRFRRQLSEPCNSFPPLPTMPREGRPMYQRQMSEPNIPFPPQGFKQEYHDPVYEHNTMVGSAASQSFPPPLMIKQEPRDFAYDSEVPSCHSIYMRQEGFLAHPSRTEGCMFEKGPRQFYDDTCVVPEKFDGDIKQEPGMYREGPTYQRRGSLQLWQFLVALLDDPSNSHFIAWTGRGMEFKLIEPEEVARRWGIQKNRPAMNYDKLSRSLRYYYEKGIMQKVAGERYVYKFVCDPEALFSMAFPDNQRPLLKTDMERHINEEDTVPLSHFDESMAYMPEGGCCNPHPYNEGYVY
Sequence of ELF4 (Q99607 whole entry): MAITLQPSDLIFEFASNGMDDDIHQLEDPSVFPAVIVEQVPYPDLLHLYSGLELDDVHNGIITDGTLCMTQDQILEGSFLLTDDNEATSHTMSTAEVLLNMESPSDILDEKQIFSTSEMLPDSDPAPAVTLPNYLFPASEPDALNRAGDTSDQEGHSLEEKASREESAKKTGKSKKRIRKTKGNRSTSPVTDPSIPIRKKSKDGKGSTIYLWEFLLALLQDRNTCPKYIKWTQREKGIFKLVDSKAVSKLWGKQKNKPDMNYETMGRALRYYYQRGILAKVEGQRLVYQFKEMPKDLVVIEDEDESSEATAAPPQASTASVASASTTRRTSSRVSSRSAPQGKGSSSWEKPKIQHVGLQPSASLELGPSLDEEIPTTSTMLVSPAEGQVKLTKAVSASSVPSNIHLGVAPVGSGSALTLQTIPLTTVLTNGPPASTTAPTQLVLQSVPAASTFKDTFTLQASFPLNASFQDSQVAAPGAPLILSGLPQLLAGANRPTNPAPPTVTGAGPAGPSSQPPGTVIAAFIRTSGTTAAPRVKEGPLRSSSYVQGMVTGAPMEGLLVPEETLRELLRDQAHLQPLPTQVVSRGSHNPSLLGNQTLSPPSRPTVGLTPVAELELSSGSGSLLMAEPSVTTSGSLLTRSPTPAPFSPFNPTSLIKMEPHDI

ATACAG
binding signal (FEV): 1.14 fold enrichment (6-mer frequency, TF over GST control)
binding signal (ETV5): 1.13 fold enrichment (6-mer frequency, TF over GST control)
binding signal (HSF1): 1.02 fold enrichment (6-mer frequency, TF over GST control)
binding signal (SPIC): 1.14 fold enrichment (6-mer frequency, TF over GST control)
binding signal (ELF4): 1.18 fold enrichment (6-mer frequency, TF over GST control)
binding signal (ELK4): 1.08 fold enrichment (6-mer frequency, TF over GST control)
binding signal (ETV2): 1.24 fold enrichment (6-mer frequency, TF over GST control)
binding signal (ELF3): 1.12 fold enrichment (6-mer frequency, TF over GST control)
binding signal (CRX): 1.02 fold enrichment (6-mer frequency, TF over GST control)
binding signal (ETV1): 1.11 fold enrichment (6-mer frequency, TF over GST control)
